# Laboratory results reported in PubChem BioAssay.
# Activity calls are given as the source filed them.
# How the values were obtained:
# Albumin (Bos taurus) = Albumin (Bos taurus) (UniProt P02769); assay: bovine serum albumin binders on microarray, profiling panel, artefact control for SMM control protein annotation, biochemical, small-molecule microarray, Alexa647 label, 635/667 nm fluorescence (AID 1118); settings: BSA-A647 binding, fluorescence 635 nm, higher = more signal;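 also: score merges 667 nm emission intensity and signal-to-noise per printed compound spot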
# [1] = small-molecule microarray binders of probe aXIP, primary screen, biochemical, NeuroSMM set, 635/667 nm fluorescence (AID 1119); settings: higher = more signal, called active from +8 up or from −8 down;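 also: probe is the protein aXip251-270 applied at 1 µg/mL to compound-printed slides; binding of probe to printed compounds measured as 667 nm fluorescence plus signal to noise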
# [2] = small-molecule binders of probe aNOTCH3, primary screen, biochemical, small-molecule microarray, 635/667 nm fluorescence (AID 1120); settings: higher = more signal;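 also: probe is a biotin-tagged antibody raised against NOTCH3 rather than NOTCH3 protein; score merges spot fluorescence near 667 nm with spot signal to noise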
# [3] = small-molecule binders of probe aNOTCH2, primary screen, biochemical, small-molecule microarray, 635/667 nm fluorescence (AID 1121); settings: higher = more signal;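 also: score merges feature fluorescence read at 667 nm with its signal to noise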
# [4] = biological target: Carbonic anhydrase 2 (Homo sapiens) (UniProt P00918); assay: CAII small-molecule binders, profiling panel, biochemical, small-molecule microarray, Alexa647-labelled CAII (AID 1122); settings: CAII-A647 binding fluorescence, higher = more signal
# [5] = COS7 lysate on small-molecule microarray, probe aHis, 635 nm (AID 1123); settings: COS7 cell lysate, fluorescence, higher = more signal;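 also: z-score combines 667nm fluorescence intensity with signal-to-noise per printed compound spot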
# [6] = compound binding in COS7 lysate, probe aLAP1, primary screen, cell lysate, small-molecule microarray (AID 1124); settings: probe aLAP1, fluorescence, higher = more signal;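 also: lysate comes from COS7 cells expressing LAP1 and is applied at 0.3 µg/mL; score merges spot fluorescence near 667 nm with signal-to-noise over triplicate slides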
# Sam68 (KHDRBS1) = assay: Sam68 small-molecule binders, primary screen, biochemical, small-molecule microarray, 635 nm fluorescence (AID 1125); settings: small-molecule microarray binding, higher = more signal;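 also: score merges 667 nm channel intensity with signal to noise over triplicate slides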
# [7] = system: Chordin-like protein 2 (CHRDL2); assay: CHRDL2 small-molecule binders, primary screen, biochemical, small-molecule microarray, 635 nm fluorescence (AID 1126); settings: small-molecule microarray binding, fluorescence 635 nm; higher = more signal;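 also: printed compound slides probed with Chrdl2 protein at 4 µg/mL for 1 h at 4 C; score merges 667 nm emission intensity with signal to noise over three replicate slides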
# [8] = biological target: Concanavalin-A (Canavalia ensiformis) (UniProt P02866); assay: ConA small-molecule binders, primary screen, artefact control for SMM control protein annotation, biochemical, small-molecule microarray, Alexa647 label, 635 nm (AID 1127); settings: ConA-A647 binding fluorescence, higher = more signal;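 also: z combines 667 nm emission intensity with signal-to-noise across three replicate slides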
# [9] = anti-His antibody binders, primary screen, artefact control for SMM control protein annotation, biochemical, small-molecule microarray, 635 nm fluorescence (AID 1128); settings: anti-His Alexa647 antibody binding, higher = more signal;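 also: score merges feature fluorescence with signal-to-noise for each printed compound spot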
# [10] = system: Human papillomavirus type 1a E7 protein (residues 1-88); assay: HPV1a E7 small-molecule binders, primary screen, biochemical, small-molecule microarray, residues 1-88, 635 nm (AID 1129); settings: small-molecule microarray binding, fluorescence 635 nm; higher = more signal
# [11] = biological target: Focal adhesion kinase 1 (Homo sapiens) (UniProt Q05397); assay: small-molecule microarray binders of FAK, primary screen, biochemical, 635/667 nm fluorescence, BSA, DTT (AID 1130); settings: PTK2 binding, 635 nm fluorescence, higher = more signal;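 also: composite of spot emission at 667 nm and signal to noise over triplicate slides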
# [12] = system: Fibrinogen (Alexa647-labelled); assay: fibrinogen binders on compound microarrays, profiling panel, artefact control for SMM control-protein annotation, biochemical, small-molecule microarray, 635/667 nm fluorescence (AID 1131); settings: fibrinogen-A647 binding fluorescence, higher = more signal;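 also: z-score merges 667 nm fluorescence with per-spot signal-to-noise over triplicate slides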
# [13] = biological target: Follistatin (Homo sapiens) (UniProt P19883); assay: follistatin binders on small-molecule microarrays, primary screen, biochemical, small-molecule microarray, 635/667 nm fluorescence (AID 1132); settings: FST binding, 635 nm fluorescence, higher = more signal
# [14] = biological target: Fibroblast growth factor 2 (Homo sapiens) (UniProt P09038); assay: FGF2 binders on small-molecule microarrays, primary screen, biochemical, small-molecule microarray, 635/667 nm fluorescence (AID 1133); settings: small-molecule microarray binding, FGF2, fluorescence 635/667; higher = more signal
# [15] = mitochondrial membrane potential change in A549 cells, profiling panel, cell-based, JC-1 fluorescence, basal, 24 h, 100 nL (AID 1138); settings: higher = more signal;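 also: A549 lung adenocarcinoma cells under basal conditions with no added stimulus; test concentration not given here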
# Lefty1 = Lefty1 binders on small-molecule microarrays, primary screen, biochemical, small-molecule microarray, 635/667 nm fluorescence (AID 1139); settings: small-molecule microarray binding, fluorescence 635/667; higher = more signal
# [16] = system: wheat germ agglutinin (Triticum aestivum), Alexa647-labelled; assay: wheat germ agglutinin binders on compound microarrays, profiling panel, artefact control for SMM control-protein annotation, biochemical, small-molecule microarray, 635/667 nm fluorescence (AID 1140); settings: WGA-A647 binding, 635 nm fluorescence, higher = more signal;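 also: score merges 667 nm feature emission with signal to noise over triplicate slides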
# [17] = biological target: Luciferin 4-monooxygenase (Photinus pyralis) (UniProt P08659); assay: firefly luciferase enzyme inhibitors, primary screen, biochemical, luminescence, purified enzyme, 2006 set (AID 1141); settings: SteadyGlo luminescence, 30 min, higher = more signal, called active from +8 up or from −8 down;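 also: cell-free assay with purified firefly luciferase at 100 ng per well in PBS; test concentration not given here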
# Luciferin 4-monooxygenase (Photinus pyralis), sequence (P08659 whole entry, looked up): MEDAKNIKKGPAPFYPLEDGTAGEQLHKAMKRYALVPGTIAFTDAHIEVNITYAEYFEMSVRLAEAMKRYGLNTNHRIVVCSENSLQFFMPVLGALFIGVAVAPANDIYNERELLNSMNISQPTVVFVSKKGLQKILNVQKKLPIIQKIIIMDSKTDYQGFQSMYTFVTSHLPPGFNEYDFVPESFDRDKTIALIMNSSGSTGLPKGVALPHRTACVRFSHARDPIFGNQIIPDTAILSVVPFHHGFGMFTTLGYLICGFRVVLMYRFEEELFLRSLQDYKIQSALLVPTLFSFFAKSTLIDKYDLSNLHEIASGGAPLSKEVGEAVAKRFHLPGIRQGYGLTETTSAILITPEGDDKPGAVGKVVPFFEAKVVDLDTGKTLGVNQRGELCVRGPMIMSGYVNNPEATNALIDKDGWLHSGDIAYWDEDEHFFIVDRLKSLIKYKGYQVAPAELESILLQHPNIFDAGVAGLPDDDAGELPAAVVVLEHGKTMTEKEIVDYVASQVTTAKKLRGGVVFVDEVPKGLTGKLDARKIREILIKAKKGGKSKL
# Concanavalin-A (Canavalia ensiformis), sequence (P02866 whole entry, looked up): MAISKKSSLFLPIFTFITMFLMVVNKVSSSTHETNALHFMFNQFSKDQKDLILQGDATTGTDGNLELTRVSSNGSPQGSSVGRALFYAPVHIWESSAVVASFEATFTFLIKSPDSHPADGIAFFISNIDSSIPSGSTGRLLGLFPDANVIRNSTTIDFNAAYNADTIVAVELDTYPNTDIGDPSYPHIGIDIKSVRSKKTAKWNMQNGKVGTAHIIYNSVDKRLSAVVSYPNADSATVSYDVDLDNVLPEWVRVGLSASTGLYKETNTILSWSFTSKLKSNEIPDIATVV
# Fibroblast growth factor 2 (Homo sapiens), sequence (P09038 whole entry, looked up): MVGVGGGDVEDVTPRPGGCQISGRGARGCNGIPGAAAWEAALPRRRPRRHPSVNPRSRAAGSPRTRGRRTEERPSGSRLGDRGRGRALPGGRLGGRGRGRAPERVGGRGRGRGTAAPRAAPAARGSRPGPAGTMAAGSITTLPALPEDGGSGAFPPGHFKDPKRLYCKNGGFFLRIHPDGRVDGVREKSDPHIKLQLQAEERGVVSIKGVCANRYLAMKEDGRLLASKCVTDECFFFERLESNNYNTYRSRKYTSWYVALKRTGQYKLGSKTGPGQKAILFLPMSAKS
# Albumin (Bos taurus), sequence (P02769 whole entry, looked up): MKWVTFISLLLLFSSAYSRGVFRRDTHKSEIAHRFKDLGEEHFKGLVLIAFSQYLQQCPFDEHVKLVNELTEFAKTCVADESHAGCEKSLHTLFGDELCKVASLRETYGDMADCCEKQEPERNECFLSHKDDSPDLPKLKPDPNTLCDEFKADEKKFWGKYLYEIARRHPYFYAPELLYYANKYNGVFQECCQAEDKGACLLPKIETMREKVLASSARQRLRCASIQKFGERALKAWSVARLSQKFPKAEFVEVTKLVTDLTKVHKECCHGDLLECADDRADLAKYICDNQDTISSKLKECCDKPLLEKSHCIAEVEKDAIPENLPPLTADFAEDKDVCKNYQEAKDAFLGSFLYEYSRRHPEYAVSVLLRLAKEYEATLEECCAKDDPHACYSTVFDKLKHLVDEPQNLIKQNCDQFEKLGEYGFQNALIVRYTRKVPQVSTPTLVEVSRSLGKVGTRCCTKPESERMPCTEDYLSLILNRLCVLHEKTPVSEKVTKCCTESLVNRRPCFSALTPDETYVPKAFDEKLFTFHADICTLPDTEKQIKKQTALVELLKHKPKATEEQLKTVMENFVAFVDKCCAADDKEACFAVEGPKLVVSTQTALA
# Focal adhesion kinase 1 (Homo sapiens), sequence (Q05397 whole entry, looked up): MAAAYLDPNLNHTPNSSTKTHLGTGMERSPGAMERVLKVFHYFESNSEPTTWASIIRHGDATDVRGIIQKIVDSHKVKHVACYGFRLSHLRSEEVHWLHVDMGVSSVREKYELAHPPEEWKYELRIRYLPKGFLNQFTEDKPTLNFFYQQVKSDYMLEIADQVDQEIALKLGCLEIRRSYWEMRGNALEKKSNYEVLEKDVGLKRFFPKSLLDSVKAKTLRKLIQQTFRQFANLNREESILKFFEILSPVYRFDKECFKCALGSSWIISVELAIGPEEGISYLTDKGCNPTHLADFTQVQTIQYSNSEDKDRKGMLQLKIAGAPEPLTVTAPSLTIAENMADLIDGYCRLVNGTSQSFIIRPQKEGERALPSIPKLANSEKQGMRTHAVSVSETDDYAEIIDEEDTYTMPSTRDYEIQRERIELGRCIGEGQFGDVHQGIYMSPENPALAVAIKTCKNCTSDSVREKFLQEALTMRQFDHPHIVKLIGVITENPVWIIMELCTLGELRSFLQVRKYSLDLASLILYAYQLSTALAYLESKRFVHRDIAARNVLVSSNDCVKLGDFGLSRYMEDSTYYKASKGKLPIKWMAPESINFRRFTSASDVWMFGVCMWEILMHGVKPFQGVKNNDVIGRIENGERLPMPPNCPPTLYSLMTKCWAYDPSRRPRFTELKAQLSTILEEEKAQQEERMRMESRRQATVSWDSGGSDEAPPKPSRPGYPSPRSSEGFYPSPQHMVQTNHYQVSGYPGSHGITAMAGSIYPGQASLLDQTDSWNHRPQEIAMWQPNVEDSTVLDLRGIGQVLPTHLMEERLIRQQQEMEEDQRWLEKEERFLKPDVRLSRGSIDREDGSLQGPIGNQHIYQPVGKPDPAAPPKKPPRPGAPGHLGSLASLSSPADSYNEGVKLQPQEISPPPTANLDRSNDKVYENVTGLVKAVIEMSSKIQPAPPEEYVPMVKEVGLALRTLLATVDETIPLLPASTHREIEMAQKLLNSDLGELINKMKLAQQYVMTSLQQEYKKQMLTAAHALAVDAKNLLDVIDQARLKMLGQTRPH
# Follistatin (Homo sapiens), sequence (P19883 whole entry, looked up): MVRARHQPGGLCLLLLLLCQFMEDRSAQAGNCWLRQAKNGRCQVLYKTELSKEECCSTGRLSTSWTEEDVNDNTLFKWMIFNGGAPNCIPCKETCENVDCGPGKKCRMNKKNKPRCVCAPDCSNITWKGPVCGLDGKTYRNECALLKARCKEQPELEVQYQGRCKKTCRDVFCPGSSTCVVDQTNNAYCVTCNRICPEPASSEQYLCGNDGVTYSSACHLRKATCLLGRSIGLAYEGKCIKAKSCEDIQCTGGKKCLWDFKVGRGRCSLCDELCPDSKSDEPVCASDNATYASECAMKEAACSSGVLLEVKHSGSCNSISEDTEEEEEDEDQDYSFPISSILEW
SMILES,composite z-score (Albumin (Bos taurus)),composite Z-score [1],composite z-score [2],composite z-score [3],composite z-score [4],composite z-score [5],composite z-score [6],composite z-score (Sam68 (KHDRBS1)),composite z-score [7],composite z-score [8],composite z-score [9],composite z-score [10],composite z-score [11],composite z-score [12],composite z-score [13],composite z-score [14],z-score [15],composite z-score (Lefty1),composite z-score [16],z-score [17]
COc1ccc(O[C@H]2C=C[C@@H](c3ccccc3)O[C@@H]2COC(=O)CCC(C)=NO[C@@H]2O[C@H](COC(C)=O)[C@@H](OC(C)=O)[C@H](OC(C)=O)[C@H]2OC(C)=O)cc1,0.303,-0.211 (inactive),0.0322,-0.211,-0.0481,0.752,0.0839,1.32,0.786,0.544,0.487,0.795,-0.234,0.708,0.293,0.641,-0.388,0.742,0.262,1.16 (inactive)
CO[C@H]1COC(=O)CCC[C@@H](C)[C@H](OC)COC(=O)[C@@H](C)NC(=O)CC=C[C@@H]1C,-0.46,0.667 (inactive),-0.0647,-0.134,-0.716,-1.8,-0.126,0.186,1.45,-0.456,-0.132,-1.12,-0.154,-0.737,1.12,1.17,-0.716,1.42,-0.878,0.624 (inactive)
CC(C)CON=C1C[C@@H](O)[C@@H](O)[C@@H]2[C@@H]3C(=O)N(C4CCCCC4)C(=O)[C@@H]3CC[C@H]12,0.536,-0.409 (inactive),0.0021,-0.125,0.445,0.84,0.606,1.3,0.25,1.11,0.55,0.666,0.005,0.657,0.346,0.781,0.246,0.837,0.812,-0.266 (inactive)
COC(=O)[C@@H]1CC[C@H](C)[C@@H](c2ccc(C)cc2)N1C(=O)c1ccc(C=NO[C@@H](C)c2cn([C@H](CO)Cc3ccccc3)nn2)cc1,0.597,-0.222 (inactive),0.217,-0.09,0.097,1.2,-0.151,1.32,0.892,0.81,1.37,1.13,0.262,0.648,0.717,1.16,1.04,1.23,0.147,-0.249 (inactive)
Cc1ccc(S(=O)(=O)N[C@@H]2COC(=O)[C@@H](C)COC(=O)CC=C[C@H]2C)cc1,-0.0824,-0.145 (inactive),0.135,-0.162,-0.006,-0.0704,-0.0424,-0.181,0.379,0.457,0.204,0.389,-0.033,0.466,0.516,0.636,0.493,0.383,-0.0537,-0.836 (inactive)
CC=CC1=C(CO)C(=O)[C@@H]2O[C@@H]2C1=O,-0.651,0.833 (inactive),-0.109,-0.102,0.298,-0.91,-0.724,-0.533,1.45,-0.579,0.366,-0.385,-0.681,-0.328,1.44,1.89,-1.06,1.34,-0.173,-0.78 (inactive)
CCOC(=O)[C@H](Cc1ccccc1)NC(=O)OC1CC(CCC2CC(CC)=NO2)OC2(CCCC(COC(=O)NCCC(C)C)O2)C1 (stereo not given in full),0.459,0.257 (inactive),-0.133,-0.179,0.312,0.86,-0.342,0.676,0.139,0.918,0.272,0.55,0.271,0.305,0.0871,0.342,-0.0991,-0.033,0.668,0.772 (inactive)
O=C1C[C@@H](O)[C@@H](O)[C@@H]2[C@@H]3C(=O)N(Cc4ccccc4)C(=O)[C@@H]3CC[C@@H]12,0.256,0.277 (inactive),-0.0328,-0.12,0.0093,-0.281,0.213,0.63,0.791,0.633,0.467,0.789,0.0901,0.547,0.892,0.895,-0.305,0.551,0.0697,-0.0665 (inactive)
COc1ccc(O[C@H]2C=C[C@@H](c3ccccc3)O[C@@H]2CON=C(C)C)cc1,0.0254,0.537 (inactive),0.201,-0.0548,0.153,0.136,-0.0187,-1.05,0.0435,0.0731,-0.732,-1.11,0.433,0.152,0.234,-0.287,-0.541,-0.0027,0.938,0.409 (inactive)
